Reference: PubChem BioAssay (NCATS)
Records with an inconclusive call do not appear. Values without a mark were called inactive. Calls follow the shape of the dose curve; as a rule, active = well fitted curve in the direction sought with a large enough effect; inconclusive = small, poorly fitted or top-dose-only effect, or another doubt; inactive = no such curve, though single readings can be large or run the other way.

Test: qHTS Assay for Identifying Gametocytocidal Compounds (AID 743244);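 also: actives lower the fluorescent signal which means gametocytes are killed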
Details: P. falciparum 3D7 stage III-V gametocytes, alamarBlue, 72 h; max response: stronger effect = lower value
Outline: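 3D7 gametocytes, stages III–V, 20,000/well; cpd 72 h, 37 °C/5% CO2; + alamarBlue 24 h; fluor. Ex 525/Em 598.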
% is scaled to controls: 0 for no effect and ±100 for the full control effect.

Row | Compound | max response
1 | C#C[C@]1(O)CC[C@H]2[C@@H]3[C@H](C)CC4=C(CCC(=O)C4)[C@H]3CC[C@@]21C | -5.37%
2 | Cc1ccc(-c2ncc(Cl)cc2-c2ccc(S(C)(=O)=O)cc2)cn1 | 12.8%
3 | Cc1c[nH]c2ccccc12 | 0.215%
4 | NC(=O)n1c(O)c(C(=O)c2cccs2)c2cc(Cl)ccc21 | -6.13%
5 | Nc1nc(N)c(-c2ccccc2)s1 | -3.45%
6 | CC(=C(CCOC(=O)C(C)C)SSC(CCOC(=O)C(C)C)=C(C)N(C=O)Cc1cnc(C)nc1N)N(C=O)Cc1cnc(C)nc1N | -5.02%
7 | N#C/C(=C1\SCC(c2ccccc2Cl)S1)n1ccnc1 (centres undefined) | 17.4%
8 | CC[C@]12CCCN3CCc4c(n(c5ccccc45)C(=O)C1)[C@@H]32 | 3.35%
9 | O=C(O)CCc1nc2ccccc2[nH]1 | 8.17%
10 | Nc1nc(-c2ccccc2)c(Br)c(=O)[nH]1 | -0.157%
11 | CC(=O)OC[C@H]1O[C@@H](n2ncc(=O)[nH]c2=O)[C@H](OC(C)=O)[C@@H]1OC(C)=O | 13.3%
12 | CC(=O)NO | 6.13%
13 | N/C(=N\N=C\c1ccc(Cl)cc1)N/N=C/c1ccc(Cl)cc1 | 0.563%
14 | CCCCCCCCCCC[C@@H](C[C@@H]1OC(=O)[C@H]1CCCCCC)OC(=O)[C@H](CC(C)C)NC=O | -7.75%
15 | COC(=O)C(c1ccccc1Cl)N1CCc2sccc2C1 (centres undefined) | 14.8%
16 | CC(=O)OCC(=O)[C@H]1CC[C@H]2[C@@H]3CCC4=CC(=O)CC[C@]4(C)[C@H]3CC[C@]12C | -7.41%
17 | COc1cc(N)c(Cl)cc1C(=O)NC1CCN(Cc2ccccc2)CC1 | -0.971%
18 | O=C(Nc1ccccc1)OCC(CN1CCCCC1)OC(=O)Nc1ccccc1 (centres undefined) | 3.58%
19 | CC(C(=O)O)c1cccc(Oc2ccccc2)c1 (centres undefined) | 17.6%
20 | C[C@@H](O)[C@H]1C(=O)N2C(C(=O)O)=C(S[C@@H]3CN[C@H](CNS(N)(=O)=O)C3)[C@H](C)[C@H]12 | 13.8%

Row | Compound | max response
21 | CC[C@H](c1ccc(O)cc1)[C@@H](CC)c1ccc(O)cc1 | 11.9%
22 | CN(C)CCOC(=O)C(c1ccccc1)C1(O)CCCC1 (centres undefined) | 1.53%
23 | COc1ccc(CCN(C)CCCN2CCc3cc(OC)c(OC)cc3CC2=O)cc1OC | -9.4%
24 | CC(C)Cn1cnc2c1c(=O)n(C)c(=O)n2C | -4.05%
25 | O=C(Nc1ncc([N+](=O)[O-])s1)c1cccs1 | 35.1%
26 | CCC(CC)(CC(=O)Nc1cccc(/C=C/c2nc(C3CCC3)cs2)c1)C(=O)O | 48.4%
27 | C[C@H]1[C@H]2CC[C@H]3[C@@H]4CC=C5C[C@@H](N(C)C)CC[C@]5(C)[C@H]4CC[C@]23CN1C | -6.8%
28 | C[C@]12CCC(=O)C=C1C=C[C@@H]1[C@@H]2CC[C@@]2(C)[C@H]1CC[C@@]21CCC(=O)O1 | 1.8%
29 | C[N+]12CCC(CC1)C(OC(=O)C(O)(c1ccccc1)c1ccccc1)C2 (centres undefined) | -5.86%
30 | CCCCNc1ccc(C(=O)OCCOCCOCCOCCOCCOCCOCCOCCOCCOC)cc1 | -1.52%
31 | CCN1CCN(C(=O)N[C@@H](C(=O)N[C@@H]2C(=O)N3C(C(=O)O)=C(CSc4nnnn4C)CS[C@H]23)c2ccc(O)cc2)C(=O)C1=O | 14.5%
32 | CO[C@]12C[C@@H](COC(=O)c3cncc(Br)c3)CN(C)[C@@H]1Cc1cn(C)c3cccc2c13 | 10.7%
33 | CCN(CC)CCOC(=O)C1(c2ccccc2)CCCC1 | -2.23%
34 | CN1CCN(c2cc3c(cc2F)c(=O)c(C(=O)O)cn3-c2ccc(F)cc2)CC1 | -4.31%
35 | CC(=O)O[C@H]1C[C@@H]2CC[C@@H]3[C@H](CC[C@@]4(C)[C@H]3C[C@H]([N+]3(C)CCCCC3)[C@@H]4OC(C)=O)[C@@]2(C)C[C@@H]1N1CCCCC1 | -2.39%
36 | O=C1OC(CN2CCOCC2)CN1/N=C/c1ccc([N+](=O)[O-])o1 (centres undefined) | -7.98%
37 | C[C@@]12C(=O)OC(=O)[C@]1(C)C1CCC2O1 | -5.31%
38 | CCCCCCCCCCCCOCCOCCOCCOCCOCCOCCOCCOCCOCCO | 14.7%
39 | CN1CCN(C2=Nc3ccccc3Sc3ccc(Cl)cc32)CC1 | -0.118%
